# Reference: the supplement of paper PMC10981050
# “And” between values parts separate entries of the source, which are not always exact repeats. Equal values may be shown once. Where a name gives a salt, the structure may show the parent alone.
# Legend:
# Assay in all cases: cell viability relative to vehicle control; higher = less cytotoxic
# Settings in all cases: 10 µM
# K562 = system: K562
# In short: (§1)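 Screening covered the Selleck bioactive, kinase and epigenetic probe libraries, less identity-inconsistent compounds, on CRISPR-edited mutant clones and isogenic wild-type clones of four leukaemia lines. Cells, at 2000 per well in 50 µL medium, received a single 10 µM acoustically dispensed dose. After 48 h the supernatant was removed and CellTiter-Glo luminescence was read. Viability was analysed in Genedata Screener as percent of the on-plate vehicle control.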
# MARIMO = system: MARIMO
# In short: as §1
# MOLM14 = system: MOLM14
# In short: as §1
# OCI-AML2 = system: OCI-AML2
# In short: as §1
SMILES,cell viability (K562; SRSF2 genotype: SRSF2 P95H/wt),cell viability (K562; SRSF2 genotype: SRSF2 wt/wt) [%],cell viability (MARIMO; SRSF2 genotype: SRSF2 P95H/wt) [%],cell viability (MARIMO; SRSF2 genotype: SRSF2 wt/wt) [%],cell viability (MOLM14; SRSF2 genotype: SRSF2 P95H/wt) [%],cell viability (MOLM14; SRSF2 genotype: SRSF2 wt/wt) [%],cell viability (OCI-AML2; SRSF2 genotype: P95H/wt) [%],cell viability (OCI-AML2; SRSF2 genotype: wt/wt) [%]
COc1cc(/C=C/C(=O)CC(=O)/C=C/c2ccc(O)c(OC)c2)ccc1O [Curcumin],90.9% and 87%,91.9,87.3,75.7,47.8,59.1,60.6,69.3
O=C(Nc1cccc(C(F)(F)F)c1)Nc1cc(S(=O)(=O)NC2CC2)ccc1-c1ccsc1,82.6% and 92.4%,80.2,94.2,104,92,94.4,86.6,95
COc1cc2c(=O)c(-c3ccc(O)cc3)coc2cc1O [Glycitein],97.5% and 92.1%,102,95.4,90.8,93.7,98.1,90.3,82.3
Cc1cc(=O)oc2ccc(O)cc12 [6-Hydroxy-4-methylcoumarin],111% and 101%,107,107,97,101,103,96,104
O=c1ccc2cc(O)ccc2o1 [6-Hydroxycoumarin],99.5% and 104%,102,99,90.9,104,101,97.9,99
COc1cc(OC)c(NC(=O)Nc2cc(C)on2)cc1Cl,91.9% and 83.8%,85.7,86.4,86.6,61.3,74.5,73.4,74.3
CN1CCN(c2ccc(Nc3ncc4cc(C#N)c(=O)n(C5CCCC5)c4n3)cc2)CC1,79.5% and 104%,87.8,60.4,58.4,17.9,16.4,21.4,29.1
COC(=O)[C@H](CC(C)C)NC(=O)c1ccc(NC[C@@H](N)CS)cc1-c1cccc2ccccc12 [GGTI 298 TFA salt],7.41% and 14.8%,31.9,55,51.1,41,50.6,40.6,37.7
CN(C)CCC=C1c2ccccc2CCc2ccccc21 [Amitriptyline HCl],83.3% and 90.4%,88.2,77.1,83,79,89.7,80.7,89.2
Oc1cc(CNC(=S)/C=C/c2cc(O)c(O)c(Br)c2)cc(O)c1O,20.1% and 32.5%,23.6,16.6,23.2,14.3,5.87,28.1,26.9
COc1cc(OC)cc(N(CCNC(C)C)c2ccc3ncc(-c4cnn(C)c4)nc3c2)c1,5.81% and 13.7%,12.4,50.6,54.4,34.8,34.9,24.7,31.9
N=C(N)Nc1ccc(C(=O)Oc2ccc3cc(C(=N)N)ccc3c2)cc1 [Nafamostat mesylate],90.4% and 98.9%,89.4,77.2,76,94.2,89.4,83.2,85.1
CC(NC(=O)c1ccccc1/N=C/c1c(O)ccc2ccccc12)c1ccccc1 (configuration not stated) [Sirtinol],93% and 101%,103,102,98.7,94.7,101,103,102
CC1=C[C@H]2[C@@H](CC1)[C@H](C)CC[C@H]2[C@@H](C)C(=O)O [Dihydroartemisinic acid],99.8% and 91.7%,99.6,101,104,94.6,101,98.5,109
C=C1C[C@@]23CC[C@H]4[C@@](C)(CCC[C@@]4(C)C(=O)O)[C@@H]2CC[C@]1(O[C@@H]1O[C@@H](CO)[C@@H](O)[C@H](O)[C@@H]1O[C@@H]1O[C@@H](CO)[C@@H](O)[C@H](O)[C@@H]1O)C3 [Steviolbioside],111% and 108%,107,114,99.5,118,110,104,103
Cc1ccc(NC(=O)C2(c3ccc4c(c3)OC(F)(F)O4)CC2)nc1-c1cccc(C(=O)O)c1 [VX-809 (Lumacaftor)],108% and 106%,112,115,113,109,106,106,122
Cc1cc(-c2ccc(/N=N/c3ccc4c(S(=O)(=O)O)cc(S(=O)(=O)O)c(N)c4c3O)c(C)c2)ccc1/N=N/c1ccc2c(S(=O)(=O)O)cc(S(=O)(=O)O)c(N)c2c1O [Evans Blue],66.2% and 64.2%,62.8,63.8,72.2,67.4,64.7,66.2,67.6
O=C(O)c1c[nH]c2cc(Cl)c(-c3ccc(C4(O)CCC4)cc3)cc12,91.2% and 101%,95.2,92.8,115,106,102,86.5,96.9
CCCCOc1cc(C(=O)NCCN(CC)CC)c2ccccc2n1 [Dibucaine (Cinchocaine) HCl],94.5% and 84%,85.3,81.8,91.5,86.2,91.7,93.2,86.1
O=C(/C=C/c1cccc(S(=O)(=O)Nc2ccccc2)c1)NO [Belinostat (PXD101)],1.83% and 15.8%,5.17,8.17,13.7,0.86,0.57,2.66,4.34

SMILES,cell viability (K562; SRSF2 genotype: SRSF2 P95H/wt),cell viability (K562; SRSF2 genotype: SRSF2 wt/wt) [%],cell viability (MARIMO; SRSF2 genotype: SRSF2 P95H/wt) [%],cell viability (MARIMO; SRSF2 genotype: SRSF2 wt/wt) [%],cell viability (MOLM14; SRSF2 genotype: SRSF2 P95H/wt) [%],cell viability (MOLM14; SRSF2 genotype: SRSF2 wt/wt) [%],cell viability (OCI-AML2; SRSF2 genotype: P95H/wt) [%],cell viability (OCI-AML2; SRSF2 genotype: wt/wt) [%]
"C[C@H](Nc1ncnc2nc[nH]c12)c1cc2cccc(Cl)c2c(=O)n1-c1ccccc1 [Duvelisib (IPI-145, INK1197)]",93.1% and 95.6%,94.3,67.6,62.3,50.2,51.6,28.7,38
CC1(C)S[C@@H]2[C@H](NC(=O)C(C(=O)O)c3ccccc3)C(=O)N2[C@H]1C(=O)O (some centres not stated) [Carbenicillin disodium],93.2% and 88.7%,97.2,90.3,98.8,98.6,95.4,95,93
CCOc1ccc(Cc2cc([C@]34OC[C@](CO)(O3)[C@@H](O)[C@H](O)[C@H]4O)ccc2Cl)cc1 [Ertugliflozin],104% and 95.2%,104,104,101,103,102,104,113
NC(=S)c1ccncc1 [Thioisonicotinamide],107% and 101%,98.9,96.9,105,103,105,99.4,110
CCN(CC)Cc1cc(Nc2ccnc3cc(Cl)ccc23)ccc1O [Amodiaquine hydrochloride],80.3% and 76.8%,74,61,67.4,40.2,31.1,39,33.4
O=C(Nc1cc2cc[nH]c2cn1)c1ccccc1,45.9% and 44.5%,43,43.3,45.8,49.3,51.1,38.6,39.3
COc1ccc(-c2ccc3c(N4CCOC[C@@H]4C)nc(N4CCOC[C@@H]4C)nc3n2)cc1CO,39.7% and 40.4%,35.5,54.4,46.2,30.4,26.2,26.5,27.7
N#CC[C@H](C1CCCC1)n1cc(-c2ncnc3[nH]ccc23)cn1,87.3% and 90%,97.7,78,91,68.8,82.6,60.7,57.9
O=C(/C=C/c1ccc2ccccc2n1)c1ccncc1,6.76% and 0.53%,0.42,0.28,0.4,0.4,0.45,0.31,0.36
Nc1nc(=O)[nH]c2c1ncn2[C@@H]1O[C@H](CO)[C@@H](O)[C@H]1O [Isoguanosine],101% and 98.5%,98.7,94.7,97.7,93.3,96.8,106,91.8
OC[C@H]1O[C@@](CO)(O[C@H]2O[C@H](CO)[C@@H](O)[C@H](O)[C@H]2O)[C@@H](O[C@H]2O[C@H](CO)[C@@H](O)[C@H](O)[C@H]2O)[C@@H]1O [Melezitose],107% and 99.6%,104,99,111,102,104,96.3,114
C=CC[N+]1([C@H]2C[C@H]3[C@@H]4CC[C@H]5C[C@H](O)[C@@H](N6CCOCC6)C[C@]5(C)[C@H]4CC[C@]3(C)[C@H]2OC(C)=O)CCCC1 [Rocuronium bromide],98.3% and 90.4%,91.2,90.3,95.3,103,96.7,88.1,99.3
C[C@@]12C[C@@]3(O)O[C@@H](O1)[C@]1(COC(=O)c4ccccc4)[C@H]3C[C@@]12O[C@@H]1O[C@H](CO)[C@@H](O)[C@H](O)[C@H]1O [Paeoniflorin],100% and 109%,102,101,101,107,111,112,97.3
COc1cc([C@H]2OC[C@H]3[C@@H]2CO[C@@H]3c2ccc(O[C@@H]3O[C@H](CO)[C@@H](O)[C@H](O)[C@H]3O)c(OC)c2)ccc1O[C@@H]1O[C@H](CO)[C@@H](O)[C@H](O)[C@H]1O [Pinoresinol diglucoside],105% and 104%,101,105,108,105,103,104,109
CSc1ccc(C(=O)/C=C/c2cc(C)c(OC(C)(C)C(=O)O)c(C)c2)cc1 [Elafibranor],91.2% and 99.2%,88.1,91.3,91,34.2,30,61.7,57
C[C@]12CC[C@@H]3c4ccc(O)cc4CC[C@H]3[C@@H]1CC[C@@H]2O [Estradiol],97% and 94.8%,93.8,93.2,90.2,95.3,98.6,101,111
O=C1Cc2ccccc2N1 [Oxindole],96.9% and 92%,98.4,98.2,103,95,98.9,95.9,105
C[C@@H]1O[C@@H](O[C@@H]2[C@@H](O)[C@H](OCCc3ccc(O)c(O)c3)O[C@H](COC(=O)/C=C/c3ccc(O)c(O)c3)[C@H]2O)[C@H](O)[C@H](O)[C@H]1O [Isoacteoside],101% and 104%,91.6,99,103,94.9,101,100,106
CO/N=C(\C(=O)N[C@@H]1C(=O)N2C(C(=O)O)=C(CSC(=O)c3ccco3)CS[C@H]12)c1csc(N)n1 [Ceftiofur],108%,103,110,109,97,108,112,105
